The structures appear in SMILES notation. Unmarked numbers belong to inactive results.

The experiment deals with Madurella mycetomatis MM55. Nature of the experiment: percent growth relative to solvent control; higher = less inhibition, active = 20 or less. As to conditions: 100 µM; 7 days.
Take `CC(C)C(C(=O)Nc1ccc(S(=O)(=O)N(C)C)cc1)c1ccc(Cl)cc1` (stereo not drawn): the percent growth was 121%. To `CC(C)c1ncc(-c2ccncc2)c([C@H]2CC[C@H](CNC(=O)c3cccnc3)CC2)n1` belongs 114%; to `COc1ccc(C2CC(c3cccs3)=NN2C(=O)c2ccco2)cc1OC` (stereo not drawn), 100%. To `N#Cc1nc(-c2ccccc2F)oc1NCCc1ccccc1` belongs 56.7%; to `Cc1nn2c(O)c3c(nc2c1-c1ccc(F)cc1)CCCC3`, 113%. To `COc1cccc2c(C)nc(N=C(N)N)nc12` belongs 96.9%; to `Cc1cc(C)cc(COc2ccc3c(C)c(CCC(=O)O)c(=O)oc3c2C)c1`, 84.8%; to `O=S(=O)(c1ccc(Cl)cc1)N1CCN(C(=S)NCc2ccco2)CC1`, 151%. Take `CCN(CC)CCCN1CCN(C(=O)c2cccc(-c3noc(C(F)(F)F)n3)c2)CC1`: the percent growth was 118%. To `Cc1cnc(CCNC(=O)c2cc(-c3ccc(Cl)cc3)cs2)[nH]1` belongs 94.3%.

`CC1(COc2ccc(N3CCC(Oc4ccc(OC(F)(F)F)cc4)CC3)cc2)Cn2cc([N+](=O)[O-])nc2O1` (stereo not drawn): the percent growth is 111%. To `COc1ccc(Cn2cnc3c(-c4ccco4)nc(Cl)nc32)cc1` belongs 82.7%. To `CC(C)C(Oc1cccc2ccccc12)C(=O)O` (stereo not drawn) belongs 118%; to `Cc1ccc(Oc2ccc(NC(=O)CNc3ccccc3N3CCCC3=O)cc2)cc1`, 107%; to `CCc1nc2ccccc2n1CC(O)COc1cc(C)ccc1Cl` (stereo not drawn), 93.7%.

As to `O=[N+]([O-])c1cn2c(n1)OC[C@@H](OCc1ccc(OC(F)(F)F)cc1)C2`, the percent growth was 97.3%. Turning to `O=C(NCCc1ccn(-c2ccccc2)n1)C1CCCCC1`, the percent growth is 49.1%. Consider `FC(F)(F)c1nnc2ccc(Cl)nn12`, for which the percent growth is 116%. To `Nc1nccc2ccc(Oc3ccncc3)cc12` belongs 71.5%. Next, `COc1cc(C(F)(F)F)nc2ccc(C)c(N)c12`: 77.1%. To `Cc1cccnc1NC(=O)c1cccc(OCc2c(C)noc2C)c1` belongs 85.1%; to `CC1(C)Cc2c(c(N3CCOCC3)nc3snc(Br)c23)CO1`, 78.9%; to `CCc1cc(=O)n(C)c(SC(C)C(=O)Nc2ccc(F)cc2)n1` (stereo not drawn), 61.1%. For the molecule `CC(C)C(NC(=O)Cc1cccc2ccccc12)C(=O)Nc1cccc(C#N)c1` (stereo not drawn), the percent growth was 121%.

With `O=C(NCc1cc(Cl)cc(Cl)c1)c1c(C(F)(F)F)nc2ccccn12`, the percent growth is 107%.

For the molecule `CCS(=O)(=O)N(Cc1ccco1)Cc1cc2ccc(C)cc2nc1O`, the percent growth is 85%. Next, `Cc1cc(Nc2ccc(C(F)(F)F)cc2)n2ccnc2n1`: 77.4%. Next, `Nc1cccnc1Nc1ccc(Cl)cc1`: 80.6%. Regarding `NCC(=O)N1CCn2c(nc(-c3ccccc3)c2Nc2ccc3c(c2)OCO3)C1`, the percent growth is 157%. Next, `CCCCN(CCCC)c1c(C#N)cc(S(=O)(=O)Nc2ccccc2)cc1C#N`: 85.7%; `CNC1C(OC2C(OC3C(O)C(O)C(NC(=N)N)C(O)C3NC(=N)N)OC(C)C2(O)C=O)OC(CO)C(O)C1O` (stereo not drawn): 119%; `COc1cc(-c2cc(-c3ccc(S(C)(=O)=O)cc3)cnc2N)ccc1O`: 11.2% (active). Next, `O=C1[C@@H](Oc2ccccc2)[C@@H](c2ccc(Cl)cc2)N1CCn1cnc2c(NCc3ccccc3)ncnc21`: 98.5%; `COc1ccccc1C(C)NCC(=O)Nc1cc(C(F)(F)F)ccc1Cl` (stereo not drawn): 28.7%. To `O=C(NCc1ccoc1)N1CCN(Cc2ccc3c(c2)OCO3)CC1` belongs 92.5%. With `N#Cc1ccc(-c2ccc(OCC(N)=O)cc2)cc1`, the percent growth was 96.5%.

Turning to `O=C(C1CCN(c2nnc(-n3cccc3)s2)CC1)N1CCC(Cc2ccccc2)CC1`, the percent growth is 108%. For the molecule `CC1CCCN(C(=O)C(C)Nc2cc(Cl)ccc2N2CCOCC2)C1` (stereo not drawn), the percent growth was 53.8%.

The record behind these values is the supplement of paper PMC5940239.
